Results filed as inconclusive are left out. A call without a number means that no potency is given here. Values without a mark were called inactive. The source made the active and inactive calls. The call rests on the fitted dose curve; in most records, active means well fitted inhibition curve with a large enough effect; inconclusive means small, poorly fitted or top-dose-only effect; inactive means flat fitted curve, though single readings scatter.
molecular target: Phospholipid hydroperoxide glutathione peroxidase GPX4 (Homo sapiens) (UniProt P36969); test: Primary qHTS Assay for Inhibitors of Recombinant Selenoprotein Glutathione Peroxidase 4 (GPX4) (AID 1845192); conditions: recombinant GPX4, GR-coupled NADPH fluorescence, 15 min; series mostly up to 50 µM; activity change, negative = inhibition: at the top concentration; further: nearly all actives have a fitted effect of over 65% in size
Sequence (P36969 whole entry, looked up): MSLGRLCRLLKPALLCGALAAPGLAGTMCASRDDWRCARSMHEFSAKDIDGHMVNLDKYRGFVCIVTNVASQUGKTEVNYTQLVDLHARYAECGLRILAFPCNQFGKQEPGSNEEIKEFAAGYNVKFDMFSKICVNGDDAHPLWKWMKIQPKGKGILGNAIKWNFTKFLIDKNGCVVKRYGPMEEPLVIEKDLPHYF
Text: Assay Provider: Elias S.J. Arner MD PhD.
Department of Medical Biochemistry and Biophysics
Karolinska Institutet, Solna, Stockholm, Sweden
Selenoprotein glutathione peroxidases (GPX), like the ubiquitously expressed GPX1 and the ferroptosis modulator GPX4, enact their antioxidant activities by reducing hydroperoxides using glutathione. […] GPX1 and GPX4 inhibitors have thus shown promise as anti-cancer agents. Existing inhibitors are often promiscuous, or modulate GPX activity only indirectly, so novel direct inhibitors identified through screening against GPX1 and GPX4 could be valuable. Here, we developed optimized glutathione reductase (GR)-coupled GPX assays for the biochemical high-throughput screen (HTS) of almost 12,000 compounds with known mechanisms of action. Initial hits were triaged using a GR counter-screen, assessed for isoform specificity using a separate GPX2 assay, and were assessed for general selenocysteine-targeting activity using a thioredoxin reductase (TXNRD1) assay. With this suite of assays, we identified novel GPX1/GPX2- and GPX4-specific inhibitors and can here present a validated pipeline for future discovery research for selenoprotein-targeting agents.
SEQUENCE No. (e.g., 1, 2, 3, etc.); […] (e.g., Cells, Incubation, Reagent, etc.); VALUE; DESCRIPTION.
1; Reagent 1; 3 uL; 333.33 nM GPx4 enzyme or no enzyme control in 1536-well, black, solid Greiner assay plate.
2; Compound; 25 nL; Kalypsis pin tool (Wako USA) equipped with a 1536-well pin head.
3; Incubation; 30 min; room temperature.
4; Reagent 2; 1 uL; 500 nM GR, 5 mM GSH, 2.5 mM NADPH solution
5; Reagent 3; 1 uL; 2.5 mM CHP in 50% EtOH.
6; Detection; Fluorescence; ViewLux microplate reader, excitation 340 nm and emission 450 nm.
7; Incubation; 15 min; room temperature.
8; Detection; Fluorescence; ViewLux microplate reader, excitation 340 nm and emission 450 nm.
NOTES (numbers refer to Sequence numbers above)
1. 3 µL of 333.33 nM GPX4 and 0.016% BSA in assay buffer (50 mM Tris-HCl, 2 mM EDTA (pH 7.5), 150 mM NaCl) was added to columns 3-48 of 1536-well plates using a BioRAPTR Flying Reagent Dispenser (Let's Go Robotics (LGR), Carlsbad, CA). A no-enzyme control (0.01% BSA in TES assay buffer) was added to columns 1-2.
2. 25 nL, library and DMSO controls were added to each well with a pin tool (Kalypsys).
3. The assay plates were incubated for 30 minutes at room temperature.
4. 1 µL of master mix (500 nM glutathione reductase (GR), 5 mM reduced glutathione (GSH), 2.5 mM NADPH in assay buffer) was added.
5. 1 µL of cumene hydroperoxide (CHP) ([2.5 mM] in 50% EtOH) was then added within 5 minutes to initiate the reaction. Final concentrations were: 200 nM GPX4, 1 mM GSH, 0.5 mM CHP, 0.5 mM NADPH, 100 nM GR, 0.01% BSA.
6. Initial fluorescence readout (t=0) at 340/450 nm was measured using a ViewLux multimodal detector (PerkinElmer, Waltham, MA).
8. Endpoint fluorescence readout (t=15) at 340/450 nm was measured 15 min after room temperature incubation.

Compound | outcome | activity change, negative = inhibition [%] | Potency
c1ccc(CNCCNCc2ccccc2)cc1 | inactive | – | –
Nc1cc(Cl)c(NC2=NCCN2)c(Cl)c1 | – | -21.9 | –
CN(C(=O)CN(CCO)CC(=O)N(C)C(C)(C)Cc1ccccc1)C(C)(C)Cc1ccccc1 | inactive | – | –
CCCN1CCCC[C@H]1C(=O)Nc1c(C)cccc1C | – | -12.5 | –
CC(=O)OCC(=O)[C@@]1(O)CC[C@H]2[C@@H]3CCC4=CC(=O)C=C[C@]4(C)[C@H]3[C@@H](O)C[C@@]21C | – | – | inactive
CCOC(=O)n1ccn(C)c1=S | – | -0.743 | –
COc1cccc(OC)c1C(=O)N[C@@H]1C(=O)N2[C@@H]1SC(C)(C)[C@@H]2C(=O)O | – | – | inactive
CNCC[C@@H](Oc1ccccc1C)c1ccccc1 | inactive | – | –
CN1[C@@H]2CC[C@H]1CC(OC(=O)c1c[nH]c3ccccc13)C2 (stereo not given in full) | – | – | inactive
C1CCc2nnnn2CC1 | – | 4.1 | –
Oc1ccc(O)cc1 | – | – | inactive
CC(C)COC(=O)c1ccc(N)cc1 | – | -2.63 | –
CNCCC=C1c2ccccc2CCc2ccccc21 | – | – | inactive
COc1ccc(CCN2CCC(Nc3nc4ccccc4n3Cc3ccc(F)cc3)CC2)cc1 | – | -12.6 | –
CC(C)COC(=O)OCN1C(=O)CN(CCN2CC(=O)N(COC(=O)OCC(C)C)C(=O)C2)CC1=O | – | -16.5 | –
CC(C)(C(=O)c1cccnc1)c1cccnc1 | inactive | – | –
C=C1C(=C/C=C2\CCC[C@]3(C)[C@@H]([C@H](C)/C=C/[C@@H](O)C4CC4)CC[C@@H]23)C[C@@H](O)C[C@@H]1O | inactive | – | –
C[C@@H](CN(C)C)CN1c2ccccc2Sc2ccccc21 | – | -2.5 | –
CC(=O)OCC(=O)NCCCOc1cccc(CN2CCCCC2)c1 | – | -16.2 | –
Oc1cc(O)c2c(c1)O[C@H](c1ccc(O)c(O)c1)[C@H](O)C2 | inactive | – | –

Compound | outcome | activity change, negative = inhibition [%] | Potency
C[C@]12CC[C@@H]3c4ccc(O)cc4CC[C@H]3[C@@H]1C[C@@H](O)[C@@H]2O | – | – | inactive
C=C(CC)C(=O)c1ccc(OCC(=O)O)c(Cl)c1Cl | inactive | – | –
O=C1CCC(c2ccc(-n3ccnc3)cc2)=NN1 | inactive | – | –
CC[C@@H](CO)NCCN[C@@H](CC)CO | – | -3.94 | –
O=C(O)CCCCC(=O)O | – | -2.02 | –
CC(=O)CC(c1ccc([N+](=O)[O-])cc1)c1c(O)c2ccccc2oc1=O (stereo not given) | – | -16.2 | –
CCCCCCCCCCCCCCCCCC(=O)OCC(O)CO (stereo not given) | inactive | – | –
O=C1OC(c2ccc(O)cc2)(c2ccc(O)cc2)c2ccccc21 | inactive | – | –
C#C[C@]1(O)CC[C@H]2[C@@H]3CCC4=CC(=O)CC[C@@H]4[C@H]3CC[C@@]21C | inactive | – | –
CCCCC(=O)O[C@]1(C(=O)CO)CC[C@H]2[C@@H]3CCC4=CC(=O)CC[C@]4(C)[C@H]3[C@@H](O)C[C@@]21C | inactive | – | –
C=CCc1ccc(O)c(OC)c1 | inactive | – | –
CCOC(=O)OC(C)OC1=C(C(=O)Nc2ccccn2)N(C)S(=O)(=O)c2ccccc21 (stereo not given) | – | -8.08 | –
COC(=O)C1=C(C)NC(C)=C(C(=O)O[C@@H]2CCCN(Cc3ccccc3)C2)[C@@H]1c1cccc([N+](=O)[O-])c1 | – | 1.78 | –
O=c1[nH]c(=O)n([C@H]2CCCO2)cc1F | – | – | inactive
NCCCC[C@H](N[C@@H](CCc1ccccc1)C(=O)O)C(=O)N1CCC[C@H]1C(=O)O | – | -2.72 | –
C[C@]12CCC(=O)C=C1[C@@H]1C[C@@H]1[C@H]1[C@@H]3[C@@H]4C[C@@H]4[C@@]4(CCC(=O)O4)[C@@]3(C)CC[C@@H]12 | – | – | inactive
CCOC(=O)[C@H](CCc1ccccc1)N[C@@H](C)C(=O)N1Cc2ccccc2C[C@H]1C(=O)O | – | -8.64 | –
C[C@]12CC[C@@H]3c4ccc(O)cc4CC[C@H]3[C@@H]1CC[C@@H]2O | – | – | inactive
COc1cc(OC)cc(OC)c1 | inactive | – | –
C[C@@H]1C(=O)NC2=Nc3cccc(Cl)c3CN21 | – | -6.56 | –
